In PubChem BioAssay (Tox21):
Unmarked numbers belong to inactive results. Calls follow the shape of the dose curve; as a rule, active = well fitted inhibition curve with a large enough effect in the repeat runs (not every such curve was filed as active); inconclusive = weak or mixed curves; inactive = flat fitted curve, though single readings scatter.

target: Thyrotropin-releasing hormone receptor (Homo sapiens) (UniProt P34981); experiment: qHTS assay to identify small molecule antagonists of the thyrotropin-releasing hormone receptor (TRHR) signaling pathway (AID 1346877); settings: TRHR-HEK293, TRH-induced calcium fluorescence, antagonist mode; series mostly up to 51.3 µM; activity, negative = inhibition: at the top concentration
Source text: National Center for Advancing Translational Sciences [NCATS]
NIH Chemical Genomics Center [NCGC]
U.S. Environmental Protection Agency [EPA]
National Institutes of Environmental Health Sciences [NIEHS]
National Toxicology Program [NTP]
U.S. Food and Drug Administration [FDA]
Thyrotropin-releasing hormone (TRH) receptor (TRHR) is a G-protein-coupled receptor which binds the tripeptide thyrotropin releasing hormone. TRHR is found in the brain and, when bound by TRH, acts (through phospholipase C) to increase intracellular inositol trisphosphate. It plays a crucial role in the anterior pituitary where it controls the synthesis and secretion of thyroid stimulating hormone and prolactin. The TRHR-Hek293 assay is a cell-based assay, and it has the potential to screen G protein-coupled receptors. A compound/drug can either activate (agonist) or suppress (antagonist) GPCRs that can be monitored by levels of intracellular calcium. In this assay, the Tox21 10K compound library was screened to identify potential TRHR antagonists.
Tox21 Assay Protocol Summary:
The TRHR-Hek293 cells were dispensed at 1500cells/4uL/well in 1536-well black-clear bottom plates using a Multidrop dispenser. After the assay plates were incubated at a 37 C/5% CO2 incubator for 18 hours, 4 uL of Dye-Loading Solution was added to each well. The plates were incubated at 37 C for 2 hours. For agonist mode, 23 nL of compounds dissolved in DMSO, positive controls or DMSO only was transferred to the assay plate by a pin tool. The fluorescence intensity in the plates was measured using FDSS 7000EX kinetic plate reader for 3 min at 1 sec intervals. For antagonist mode, 23 nL of compounds dissolved in DMSO, positive controls or DMSO only was transferred to the assay plate by a pin tool. After 5 min incubation at room temperature, 1 uL of TRH was added on the top of the cell/compound mixtures to achieve a final agonist concentration of 1 nM. The fluorescence intensity in the plates was measured using FDSS 7000EX kinetic plate reader for 3 min at 1 sec intervals. Each test compound was measured at 15 concentrations and in triplicates.
% is scaled to controls: 0 for no effect and ±100 for the full control effect.

Sequence of Thyrotropin-releasing hormone receptor (Homo sapiens) (P34981 whole entry, looked up): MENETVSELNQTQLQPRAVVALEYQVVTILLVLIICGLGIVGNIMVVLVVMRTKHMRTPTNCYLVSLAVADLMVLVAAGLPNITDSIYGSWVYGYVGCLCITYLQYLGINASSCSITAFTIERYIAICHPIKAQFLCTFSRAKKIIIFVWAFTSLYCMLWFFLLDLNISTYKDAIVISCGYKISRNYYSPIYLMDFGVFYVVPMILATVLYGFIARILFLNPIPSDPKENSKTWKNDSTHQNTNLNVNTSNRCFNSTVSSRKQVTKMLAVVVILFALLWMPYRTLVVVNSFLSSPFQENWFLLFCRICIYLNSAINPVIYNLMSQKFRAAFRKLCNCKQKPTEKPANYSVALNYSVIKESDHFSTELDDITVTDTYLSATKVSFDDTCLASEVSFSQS

Row | SMILES | activity, negative = inhibition
1 | CCCCC1CCC(=O)O1 (stereo not given) | 5.83%
2 | CCCOc1ccc2c(c1)CC[C@@H]1[C@@H]2CC[C@]2(C)C(OC)CC[C@@H]12 (stereo not given in full) | 1.71% [at 23.6 µM]
3 | CN1CCN(c2c(F)cc3c(=O)c(C(=O)O)cn(CCF)c3c2F)CC1 | 1.54% [at 23.6 µM]
4 | CCCCOc1cc(C(=O)NCCN(CC)CC)c2ccccc2n1 | 6.39% [at 23.6 µM]
5 | CC/C=C\CCOC(=O)CCCCC | 0.0947%
6 | CN(C)Cc1ccccc1 | 0.594%
7 | CN(CCCN1c2ccccc2CCc2ccccc21)CC(=O)c1ccc(Cl)cc1 | -2.12% [at 23.6 µM]
8 | O=C1Nc2ccc([N+](=O)[O-])cc2C1=O | -0.231%
9 | C=C(C)C(=O)OCCOP(=O)(O)O | 3.22%
10 | C1CCOC1 | 2.1%
11 | CC(=O)OC(C)OC(C)=O | 0.552%
12 | CCOC(=O)[C@H](CCc1ccccc1)N[C@@H](C)C(=O)N1Cc2cc(OC)c(OC)cc2C[C@H]1C(=O)O | 0.289% [at 23.6 µM]
13 | CCN(CCCc1ccccc1)CCCc1ccccc1 | -4.67% [at 23.6 µM]
14 | CC(C)(C)c1cccc(O)c1 | -6.71%
15 | COC(=O)C(C)O (stereo not given) | -1.07%
16 | COC(C)CCO (stereo not given) | -1.48%
17 | FC(F)(F)c1ccccc1 | -0.549%
18 | OCCN1CCN(CCO)CC1 | 4.28%
19 | COc1cc(N)c(Cl)cc1C(=O)NC1CCN(Cc2ccccc2)CC1 | 0.577% [at 23.6 µM]
20 | CC(C)=CCCC(C)CCOC=O (stereo not given) | 7.51%

Row | SMILES | activity, negative = inhibition
21 | CCCCNCCCC | 12.3%
22 | CC(C)C(=O)OC/C=C/c1ccccc1 | -5.07%
23 | CC(C)C1=CC2=CC[C@@H]3[C@](C)(CCC[C@@]3(C)C(=O)O)[C@H]2CC1 | -16.1%
24 | CCN(CC)CCNC(=O)COc1ccc(Cl)cc1 | -0.899% [at 23.6 µM]
25 | OCCN(CCO)c1ccccc1 | -8.43%
26 | CCCCCCC | 22.3%
27 | CN(CC1(C)CCCO1)S(=O)(=O)c1ccc(Cl)c(S(N)(=O)=O)c1 (stereo not given) | 3.13% [at 23.6 µM]
28 | COc1cc2c(cc1N)oc1ccccc12 | 2.62%
29 | C[C@]12CCC(=O)C=C1CC[C@@H]1[C@@H]2CC[C@@]2(C)[C@H]1CC[C@]2(O)C(=O)CO | 1.66% [at 23.6 µM]
30 | NC(Cc1ccc(F)cc1)C(=O)O (stereo not given) | -1.45% [at 4.65 µM]
31 | CC(=O)Oc1cc(C(C)C)c(OCCN(C)C)cc1C | 5.91% [at 23.6 µM]
32 | OCc1c2ccccc2cc2ccccc12 | -0.319%
33 | Cc1cc(NS(=O)(=O)c2ccc(N)cc2)nc(C)n1 | 1.12% [at 23.6 µM]
34 | COc1nc(C)nc(NC(=O)NS(=O)(=O)c2ccccc2OCCCl)n1 | -0.27%
35 | O=C(O)c1ccccc1Nc1cc(Cl)ccc1C(=O)O | 1.01% [at 10.5 µM]
36 | COC(=O)N[C@H](C(=O)N[C@@H](Cc1ccccc1)[C@@H](O)CN(Cc1ccc(-c2ccccn2)cc1)NC(=O)[C@@H](NC(=O)OC)C(C)(C)C)C(C)(C)C | 4.09% [at 23.6 µM]
37 | CC1=CC(=O)CC(C)(C)C1=O | 0.87%
38 | COc1ccccc1OCC(O)COC(N)=O (stereo not given) | 1.03% [at 23.6 µM]
39 | Cc1ccc([N+](=O)[O-])cc1Cl | 4.38%
40 | CN(C)CCOc1ccccc1Cc1ccccc1 | -0.207% [at 23.6 µM]
